TEAD-YAP inh = TEAD-YAP interaction inhibition; HEK-TIYL cells, TEAD-Gal4/YAP UAS-luciferase luminescence; inhibition, % at 9.12 µM; 640,000 tested, 1.4% active; AID 1259422; in the data active means inhibition above about 32%;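 further: 0% = median of test compound wells and 100% = reference inhibitor wells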
GPR151 ag = activates the human receptor GPR151; Q8TDV0; AID 1508602; activation, % at 11.2 µM; 650,000 tested, 1% active; PathHunter beta-arrestin GPR151 cells, luminescence; in the data active means activation above about 4.9%;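 further: 0% = median of compound wells and 100% = cells with positive control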
FBW7 act = activators of human E3 ligase FBW7; Q969H0; AlphaScreen FBW7–phospho-cyclin E peptide binding, activator screen; normalized activity (activation), % at 26.1 µM; 650,000 tested, 0.13% active; in the data active means normalized activity above about 1.9%;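 further: purified mutant Fbw7 with reduced substrate affinity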
MITF inh = human MITF inhibition, primary screen. O75030. AlphaScreen MITF homodimerization, bead proximity signal. inhibition, % at 2.6 µM. 650,000 tested, 0.91% active. AID 1259374; in the data active means inhibition above about 50%;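 further: 0% = vehicle wells with protein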
GPR151 conf act = confirmation of human GPR151 activators. GPR151 PathHunter beta-arrestin cells, luminescence, 90 min; % of EA-reagent control over plate median. activation, % at 11.2 µM. 6,700 tested, under 10 active. AID 1508609. shares compounds with GPR151 ag;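 active means mean percent activation across replicates above the confirmation screen cutoff of 4.91%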
GPR119 ag = counter-screen for GPR151 activators: effect on human GPR119; GPR119 PathHunter beta-arrestin cells, luminescence, 90 min; 0 = compound-well median, 100 = enzyme-acceptor control; shares compounds with GPR151 ag; activation, % at 11.2 µM; 6,700 tested, 0.3% active;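 active means mean percent activation in the counterscreen above 29.09%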;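 further: counterscreen on off-target GPR119 to flag nonselective hits from the GPR151 activator screen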
Target sequence (Q8TDV5 whole entry, looked up): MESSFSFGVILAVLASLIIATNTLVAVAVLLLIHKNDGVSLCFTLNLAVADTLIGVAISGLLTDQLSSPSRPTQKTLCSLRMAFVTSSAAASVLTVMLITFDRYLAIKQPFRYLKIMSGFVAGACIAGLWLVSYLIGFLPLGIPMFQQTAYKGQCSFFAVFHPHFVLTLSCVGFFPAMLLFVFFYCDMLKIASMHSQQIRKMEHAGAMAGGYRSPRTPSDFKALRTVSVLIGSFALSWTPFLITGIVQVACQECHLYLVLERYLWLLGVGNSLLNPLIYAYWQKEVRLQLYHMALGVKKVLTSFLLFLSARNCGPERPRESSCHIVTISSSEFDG
Numbers without * were called inactive; . = no result given. Only some compounds are listed: those with a hit (about 3.5% of all), similar ones and a draw of the others.

SMILES | TEAD-YAP inh | GPR151 ag | FBW7 act | MITF inh | GPR151 conf act | GPR119 ag
COc1ccccc1CNC(=O)COc1ccccc1 | -24 | 4 | 0 | 0 | . | .
CCN(c1ccccc1)S(=O)(=O)c1ccc(F)c(C(=O)Nc2ccc(OC)cc2)c1 | 5 | 8.7* | 0 | 14 | -2 | -15
Cc1cccc(C)c1NC(=O)C(=O)NCCc1ccccc1 | -1 | 0 | 0 | -7 | . | .
COc1ccc(OC)c(CN2CCN(c3ccccc3OC)CC2)c1 | 3 | -1 | 1 | 23 | . | .
COc1ccc(C(=O)COc2ccccc2N2C(=O)C3CC=CCC3C2=O)cc1 (stereo not drawn) | 0 | 1 | 0 | 4 | . | .
CCCCc1nc2ccccc2c(C(=O)O)c1C | 7 | 3 | 0 | 8 | . | .
CCCCCN(C(=O)NC(=O)Nc1ccc(OC)cc1C)S(C)(=O)=O | 1 | 4 | 0 | -4 | . | .
CC(=O)NS(=O)(=O)c1ccc(NC(=O)COc2ccc([N+](=O)[O-])cc2)cc1 | 14 | 6.1* | 0 | 0 | 0 | 1
COC(=O)CSc1nnc(C)n1-c1ccc(N(C)C)cc1 | 1 | 5.6* | 0 | -18 | 0 | 4
C=CCNc1ncnc2c1cnn2-c1ccc(C)cc1C | -8 | 0 | 0 | 8 | . | .
CCN(CC)c1ccc(/C=N/n2cnnc2)c(O)c1 | 2 | 10* | 0 | -3 | 1 | 0
Cn1nnc2cc(NC(=O)NCc3ccccc3)ccc21 | -9 | 6.3* | 0 | 10 | 0 | -3
Cc1cc(N2CCCC(O)C2)nc(N)n1 (stereo not drawn) | -1 | -1 | 0 | 21 | . | .
c1ccc(CNc2ncnc3sccc23)nc1 | -5 | -1 | 0 | 9 | . | .
O=S(=O)(c1ccc(F)c(Cl)c1)N1CCCC(N2CCOCC2)C1 (stereo not drawn) | 7 | 12* | 0 | -3 | 1 | 5
COC(=O)c1c(NC(=O)CCCOc2ccc(C(C)(C)C)cc2)sc2c1CCC2 | -5 | 3 | 0 | 6 | . | .
O=C(COc1ccc(Cl)cc1)Nc1nc(CN2CCc3ccccc3C2)cs1 | 3 | -1 | 1 | 12 | . | .
CCOc1nc2cccc(C(=O)OC(C)OC(=O)OC3CCCCC3)c2n1Cc1ccc(-c2ccccc2-c2nn[nH]n2)cc1 (stereo not drawn) | -25 | 2 | 0 | 9 | . | .
COc1ccc(/C=N\Nc2nnc3c(n2)[nH]c2c(C)cccc23)cc1OC | -12 | 9.7* | 1 | 13 | 0 | 8
COC(=O)CN(c1ccc2c(c1)OCO2)S(=O)(=O)c1c(C)[nH]c(=O)[nH]c1=O | 9 | 5.3* | 0 | -6 | 1 | 2
O=C(COc1ccc(Br)cc1)NC12CC3CC(CC(C3)C1)C2 | -26 | 2 | 0 | 0 | . | .
CC(C)N(C(=O)c1ccc([N+](=O)[O-])s1)c1ccccc1 | -13 | -1 | 0 | -5 | . | .
O=C(Nc1nc(-c2cc3ccccc3oc2=O)cs1)c1ccc(S(=O)(=O)N2CCc3ccccc32)cc1 | -19 | 5.0* | 0 | -5 | 0 | 4
COc1ccc(-c2cncc(-c3cc(N4CCN(CCO)CC4)nc(C)n3)c2)cc1 | 6 | 7.1* | 0 | 2 | -1 | -9
CC(C)NC(=O)C1CCCN(S(=O)(=O)c2cccs2)C1 (stereo not drawn) | 2 | 0 | 0 | -7 | . | .
SMILES | TEAD-YAP inh | GPR151 ag | FBW7 act | MITF inh | GPR151 conf act | GPR119 ag
CCN1CCc2c(sc(NC(=O)c3ccc(S(=O)(=O)N4CCCC(C)C4)cc3)c2C(=O)OC)C1 (stereo not drawn) | 2 | 5.3* | 0 | 8 | 2 | 15
Cc1ccc(NC(=O)CS(=O)(=O)c2ccccc2)cc1 | -7 | 6.1* | 0 | 5 | 0 | 10
Cc1ccc(NC(=O)c2cnc(SCC(=O)N3CCCC3)n(C)c2=O)cc1 | -9 | -4 | 0 | 14 | . | .
Cc1ccc(Sc2cc(C(=O)NC3CC3)c3ccccc3n2)cc1 | 1 | 5.4* | 0 | 3 | 0 | -5
Cc1ccc(C(=O)Nc2ccccc2NC(=O)c2ccc(C)o2)o1 | 5 | 0 | 0 | -2 | . | .
O=C(Nc1ccc2oc(-c3cccc(Cl)c3Cl)nc2c1)c1cc(Cl)ccc1I | -28 | -1 | 0 | 13 | . | .
O=C(CCN1C(=O)S/C(=C\c2ccc(Cl)cc2)C1=O)Nc1ccc(C(=O)O)cc1 | 1 | 6.9* | 0 | 16 | 0 | -7

Bioassay records as filed in PubChem.
